# Experimental data: ChEMBL document CHEMBL1961873, “Compounds: GSK PKIS; Assays: Nanosyn kinase panel” (2012)
# Experiments:
# [1] = target: Sphingosine kinase 1 (Homo sapiens) (UniProt Q9NYA1); conditions: at 1 µM;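 also: mean SPHK1 inhibition value reported from the GSK PKIS kinase panel screen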
# [2] = target: T1, Sphingosine kinase 2 (Homo sapiens) (UniProt Q9NRA0); conditions: at 0.1 µM
# T1 sequence (whole entry): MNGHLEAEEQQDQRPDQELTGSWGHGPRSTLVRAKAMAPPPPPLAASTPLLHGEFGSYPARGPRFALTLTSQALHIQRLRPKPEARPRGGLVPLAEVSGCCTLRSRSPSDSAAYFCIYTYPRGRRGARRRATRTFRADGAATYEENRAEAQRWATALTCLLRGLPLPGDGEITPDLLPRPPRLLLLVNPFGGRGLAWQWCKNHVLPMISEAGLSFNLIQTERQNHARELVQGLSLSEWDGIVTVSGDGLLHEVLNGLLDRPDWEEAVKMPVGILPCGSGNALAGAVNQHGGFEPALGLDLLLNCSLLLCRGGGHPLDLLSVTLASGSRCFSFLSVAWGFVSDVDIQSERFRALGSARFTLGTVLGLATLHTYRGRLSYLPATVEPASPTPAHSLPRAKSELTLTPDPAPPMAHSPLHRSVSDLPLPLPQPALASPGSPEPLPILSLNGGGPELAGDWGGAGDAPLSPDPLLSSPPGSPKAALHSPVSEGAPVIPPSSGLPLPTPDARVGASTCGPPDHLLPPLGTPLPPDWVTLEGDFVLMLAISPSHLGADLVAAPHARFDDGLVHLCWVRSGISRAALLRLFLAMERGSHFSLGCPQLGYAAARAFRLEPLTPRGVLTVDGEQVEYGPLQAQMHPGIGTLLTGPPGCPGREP
# [3] = target: T1, Sphingosine kinase 2 (Homo sapiens); conditions: at 1 µM
# [4] = target: Casein kinase II subunit alpha (Homo sapiens) (UniProt P68400); conditions: at 0.1 µM
# Sequence of Casein kinase II subunit alpha (Homo sapiens) (P68400 whole entry, looked up): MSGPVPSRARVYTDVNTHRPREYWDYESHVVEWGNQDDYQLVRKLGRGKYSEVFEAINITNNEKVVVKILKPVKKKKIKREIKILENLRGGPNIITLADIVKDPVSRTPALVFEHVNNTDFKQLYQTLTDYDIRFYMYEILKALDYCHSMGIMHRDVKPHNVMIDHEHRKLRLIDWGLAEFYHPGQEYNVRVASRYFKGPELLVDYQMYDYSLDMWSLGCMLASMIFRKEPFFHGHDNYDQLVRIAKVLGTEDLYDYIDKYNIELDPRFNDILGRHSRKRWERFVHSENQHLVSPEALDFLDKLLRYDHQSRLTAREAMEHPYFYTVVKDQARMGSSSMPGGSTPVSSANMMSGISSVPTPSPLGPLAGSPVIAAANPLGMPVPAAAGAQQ
# [5] = target: Casein kinase II subunit alpha (Homo sapiens) (UniProt P68400); conditions: at 1 µM
# [6] = target: T2, Inhibitor of nuclear factor kappa-B kinase subunit alpha (Homo sapiens) (UniProt O15111); conditions: at 0.1 µM
# T2 sequence (whole entry): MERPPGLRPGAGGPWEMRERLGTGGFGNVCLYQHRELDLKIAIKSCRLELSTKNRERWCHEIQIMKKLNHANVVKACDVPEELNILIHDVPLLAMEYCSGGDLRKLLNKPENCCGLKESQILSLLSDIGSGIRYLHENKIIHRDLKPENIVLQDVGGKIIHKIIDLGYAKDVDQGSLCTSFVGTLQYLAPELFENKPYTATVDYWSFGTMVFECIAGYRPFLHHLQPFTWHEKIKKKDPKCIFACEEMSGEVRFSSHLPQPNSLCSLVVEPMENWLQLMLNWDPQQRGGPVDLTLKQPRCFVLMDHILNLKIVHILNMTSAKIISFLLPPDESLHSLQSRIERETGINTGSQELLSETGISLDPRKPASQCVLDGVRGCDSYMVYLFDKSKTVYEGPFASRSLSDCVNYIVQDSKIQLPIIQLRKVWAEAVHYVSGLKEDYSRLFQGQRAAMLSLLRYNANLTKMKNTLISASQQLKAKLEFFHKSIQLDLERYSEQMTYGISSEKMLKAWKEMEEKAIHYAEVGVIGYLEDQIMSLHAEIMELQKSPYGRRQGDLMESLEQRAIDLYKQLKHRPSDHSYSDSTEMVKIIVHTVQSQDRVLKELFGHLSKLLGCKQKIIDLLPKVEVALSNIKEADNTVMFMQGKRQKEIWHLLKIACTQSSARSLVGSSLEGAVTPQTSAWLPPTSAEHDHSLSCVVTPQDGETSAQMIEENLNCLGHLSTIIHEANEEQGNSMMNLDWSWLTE
# [7] = target: T2, Inhibitor of nuclear factor kappa-B kinase subunit alpha (Homo sapiens); conditions: at 1 µM
# [8] = target: T3, Inhibitor of nuclear factor kappa-B kinase subunit beta (Homo sapiens) (UniProt O14920); conditions: at 0.1 µM
# T3 sequence (whole entry): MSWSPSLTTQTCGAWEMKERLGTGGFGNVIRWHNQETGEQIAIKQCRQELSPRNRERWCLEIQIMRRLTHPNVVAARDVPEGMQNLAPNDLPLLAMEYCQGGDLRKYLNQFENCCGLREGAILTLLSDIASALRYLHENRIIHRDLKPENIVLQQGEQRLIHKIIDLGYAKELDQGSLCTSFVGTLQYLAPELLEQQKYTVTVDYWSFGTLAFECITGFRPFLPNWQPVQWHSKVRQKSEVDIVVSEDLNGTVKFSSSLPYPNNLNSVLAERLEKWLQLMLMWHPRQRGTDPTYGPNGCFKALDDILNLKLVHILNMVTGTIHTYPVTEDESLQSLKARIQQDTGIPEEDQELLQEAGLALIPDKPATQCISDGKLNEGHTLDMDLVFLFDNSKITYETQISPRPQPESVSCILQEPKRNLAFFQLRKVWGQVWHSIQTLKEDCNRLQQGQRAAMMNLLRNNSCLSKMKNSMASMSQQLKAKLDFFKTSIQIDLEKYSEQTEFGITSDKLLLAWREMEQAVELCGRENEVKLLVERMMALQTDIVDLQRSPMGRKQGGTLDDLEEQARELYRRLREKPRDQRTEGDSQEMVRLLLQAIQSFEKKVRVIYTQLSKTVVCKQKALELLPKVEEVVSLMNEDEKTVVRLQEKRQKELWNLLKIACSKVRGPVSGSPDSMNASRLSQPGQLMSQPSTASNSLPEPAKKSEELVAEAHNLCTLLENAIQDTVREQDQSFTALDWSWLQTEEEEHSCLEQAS
# [9] = target: T3, Inhibitor of nuclear factor kappa-B kinase subunit beta (Homo sapiens); conditions: at 1 µM
# [10] = target: T4, Inhibitor of nuclear factor kappa-B kinase subunit epsilon (Homo sapiens) (UniProt Q14164); conditions: at 0.1 µM;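 also: mean inhibition of IKKε reported, from the GSK PKIS dataset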
# T4 sequence (whole entry): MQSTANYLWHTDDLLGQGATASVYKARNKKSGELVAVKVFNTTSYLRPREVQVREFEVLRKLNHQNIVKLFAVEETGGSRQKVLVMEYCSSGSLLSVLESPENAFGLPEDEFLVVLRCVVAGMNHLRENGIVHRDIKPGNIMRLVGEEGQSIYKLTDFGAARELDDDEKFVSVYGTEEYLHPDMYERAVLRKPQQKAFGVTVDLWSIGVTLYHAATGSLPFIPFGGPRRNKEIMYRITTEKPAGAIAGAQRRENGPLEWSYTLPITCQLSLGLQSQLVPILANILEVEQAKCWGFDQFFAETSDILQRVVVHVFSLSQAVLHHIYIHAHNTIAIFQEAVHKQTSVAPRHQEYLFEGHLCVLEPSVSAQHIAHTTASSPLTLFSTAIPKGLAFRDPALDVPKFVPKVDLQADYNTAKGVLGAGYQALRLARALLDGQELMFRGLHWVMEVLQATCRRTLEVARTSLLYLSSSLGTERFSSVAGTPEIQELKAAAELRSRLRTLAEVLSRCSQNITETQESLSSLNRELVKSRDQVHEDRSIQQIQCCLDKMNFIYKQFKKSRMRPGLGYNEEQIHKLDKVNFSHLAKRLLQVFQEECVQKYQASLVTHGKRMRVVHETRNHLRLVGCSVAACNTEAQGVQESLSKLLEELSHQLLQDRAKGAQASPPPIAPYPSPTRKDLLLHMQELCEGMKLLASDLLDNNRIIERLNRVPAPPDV
# Sequence of Sphingosine kinase 1 (Homo sapiens) (Q9NYA1 whole entry): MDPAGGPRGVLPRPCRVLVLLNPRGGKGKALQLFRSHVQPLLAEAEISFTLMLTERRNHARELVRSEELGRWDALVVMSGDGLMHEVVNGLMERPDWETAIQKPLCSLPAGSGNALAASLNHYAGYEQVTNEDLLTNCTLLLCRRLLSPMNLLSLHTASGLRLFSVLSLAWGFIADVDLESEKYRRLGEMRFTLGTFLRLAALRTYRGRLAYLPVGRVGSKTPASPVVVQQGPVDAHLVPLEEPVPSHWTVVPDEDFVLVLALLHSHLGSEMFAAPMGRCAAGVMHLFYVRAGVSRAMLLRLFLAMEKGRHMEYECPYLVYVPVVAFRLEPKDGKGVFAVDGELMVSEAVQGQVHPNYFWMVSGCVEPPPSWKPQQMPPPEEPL
Compound,inhibition [1] [%],inhibition [2] [%],inhibition [3] [%],inhibition [4] [%],inhibition [5] [%],inhibition [6] [%],inhibition [7] [%],inhibition [8] [%],inhibition [9] [%],inhibition [10] [%]
CCc1ccc(Oc2nccc(-c3c(-c4ccc(F)cc4)ncn3C3CCNCC3)n2)cc1,11.5,1.25,0.72,3.17,4.14,-3.32,-1.04,3.54,4.07,8.2
O=C(Nc1n[nH]c2nc(-c3ccc(O)cc3)c(Br)cc12)C1CC1,-0.49,-0.76,-0.74,3.43,5.84,8.51,12.4,6.98,9.61,8.95
c1ccc(Oc2ccc(Nc3ncc(-c4ccccc4)o3)cc2)cc1,0.89,3.77,-0.07,3.77,5.82,5.9,-0.96,1.69,-1.75,1.29
CCc1nccc2c1nc(-c1nonc1N)n2CC,-1.61,1.28,1.35,0.7,-1.05,2.04,-4.71,0.02,-1.22,0.57
CN(C)c1ccc2c(c1)/C(=C/Nc1ccc(S(N)(=O)=O)cc1)C(=O)N2,-2.05,0.7,0.06,2.93,18,1.67,6.64,2.49,1.1,4.67
c1ccc(-c2n[nH]cc2-c2ccnc(-c3ccc(OCCN4CCOCC4)cc3)c2)nc1,-1.7,0.79,-2.14,-3.28,-4.72,-2.42,-8.48,-4.16,-6.86,-5.44
COC(=O)Nc1nc2ccc(Sc3ccc(NC(=O)Nc4cc(C(F)(F)F)ccc4F)cc3)cc2[nH]1,4.23,-0.54,-0.1,2.02,6.92,2.75,-2,-0.76,-1.08,-0.58
Fc1ccc(-c2c(-c3ccncc3)nc3n2CCS3)cc1,1.66,0.08,0.64,2.23,2.3,7.58,3.05,2.88,3.75,4.09
COc1cccc(-n2cnc3c(N/N=C/c4ccncc4)ncnc32)c1,0.02,0.58,-0.25,0.97,10.8,0.84,-1.74,1.12,3.32,3.81
CCS(=O)(=O)c1ccc(OC)c(Nc2ncc(-c3cccc(-c4ccccc4F)c3)o2)c1,0.74,0.06,-2.48,1.79,4.95,3.18,3.18,0.01,-1.42,-1.02
CCc1cccc(CC)c1/C=C/c1cncc(C(=O)NC)c1,-1.72,0.98,1.95,-0.28,-1.26,-2.82,-5.51,4.86,2.91,1.34
CCN(CC)Cc1ccc(Nc2nccc(-c3cnn4ncccc34)n2)cc1,7.74,4.29,2.72,10.9,31.1,3.66,34.9,7.57,17.5,8.95
COc1cc(N2CCN(C(C)C)CC2)ccc1Nc1nc(Nc2ccc(F)cc2C(=O)NC[C@@H](O)CO)c2cc[nH]c2n1,5.85,0.95,0.89,4.77,15.7,6.97,11.1,7.85,9.5,8.4
COc1ccc(-c2ccc3c(NC(=O)C4CC4)n[nH]c3n2)cc1,-0.43,-0.3,1.99,3.46,8.9,9.58,7.37,4.51,4.44,6.37
O=C(Nc1n[nH]c2cc(-c3ccccc3)ccc12)C1CC1,0.1,-1.1,-0.92,1.99,6.38,2.61,7.25,5.63,3.54,4.3
Nc1nccc(-c2c(-c3ccc(F)cc3)ncn2C2CCC(O)CC2)n1 (stereo not given),-4.02,2.29,0.26,-0.03,1.03,2.77,5.56,0.1,-1.66,-3.9
O=C(Nc1n[nH]c2cc(-c3cc(F)ccc3F)ccc12)C1CC1,-2.44,2.23,0.13,2.27,2.39,8.06,7.87,4.95,5.11,4.29

Compound,inhibition [1] [%],inhibition [2] [%],inhibition [3] [%],inhibition [4] [%],inhibition [5] [%],inhibition [6] [%],inhibition [7] [%],inhibition [8] [%],inhibition [9] [%],inhibition [10] [%]
CN1CCN(CCCNc2nc3ccc(Oc4ccc(NC(=O)Nc5cc(C(F)(F)F)ccc5F)cc4)cc3[nH]2)CC1,-1.27,-0.2,-0.28,-2.06,-5.31,3.44,-6.02,0.21,-0.85,-0.49
COc1cc2ncn(-c3cc(OCc4ccccc4C(F)(F)F)c(C(C)=O)s3)c2cc1OC,-6.56,-0.29,-1.72,5.99,2.45,2.23,7.97,5.2,9.05,6.32
COc1cc(Nc2ncc3c(C)nc(-c4cccc(C(F)(F)F)c4)n3n2)cc(OC)c1OC,-1.99,0.44,-3.1,9.99,43.1,-0.47,4.04,3.58,3.21,10.6
COc1cccc(/C=N/Nc2ncnc3c2cnn3-c2cccc(OC)c2)c1,0.34,-0.71,-0.63,5.99,3.05,7.48,-3.48,6.4,6,4.37
FC(F)(F)c1cccc(Nc2nccc(-c3cnn4nc(-c5ccccc5)ccc34)n2)c1,-2.23,-1.01,-0.56,7.97,4.42,1.94,7.04,3.55,3.27,3.76
CS(=O)(=O)CCNCc1ccc(-c2ccc3ncnc(Nc4ccc(OCc5ccccc5)c(Br)c4)c3c2)o1,-1.39,-0.25,-1.58,13.7,5.24,3.37,1.56,9.38,11,6.98
Fc1ccc(-c2ncn(C3CCNCC3)c2-c2ccnc(Oc3ccc(Oc4ccccc4)cc3)n2)cc1,-0.85,-0.41,-0.56,4.31,4.14,4.44,5.03,5.84,6.14,7.47
Cc1ccc(C(=O)NC2CCC2)cc1-c1ccc(C(=O)NCC2CC2)cc1,-2.08,0.15,-0.32,0.14,-0.02,5.36,2.23,3.94,0.66,3.52
COc1cc(C)c(N(C)C(=O)CN(C)C)cc1Nc1nc(Nc2cccc(F)c2C(N)=O)c2cc[nH]c2n1,-0.02,0.91,-0.35,0.17,4.3,3.63,1.85,2.96,-0.54,1.26
O=C1NC(=O)C(c2cccc(Cl)c2)=C1Nc1ccc(Cl)c(C(=O)O)c1,2.31,-0.06,0.61,2.24,7.88,2.51,-0.25,3.73,4.76,6.56
O=C(Nc1ccc(Oc2ccc3[nH]c(NC(=O)c4ccccc4)nc3c2)cc1)Nc1cc(C(F)(F)F)ccc1F,3.13,17.6,-0.1,2.74,4.99,-5.25,-0.85,4.57,2.88,3.68
O=C1Nc2ccccc2/C1=C/Nc1ccc(-n2cncn2)cc1,-4.72,-0.36,1.3,7.12,12.8,11.8,2.05,9.35,11.4,7.57
Clc1ccc(CNc2nccc(-c3cnn4ncccc34)n2)cc1,0.04,-0.11,-0.22,2.95,17.9,1.91,7.65,1,0.32,0.31
COc1cc(Nc2ncc3c(C)nc(-c4cccc(Oc5ccccc5)c4)n3n2)cc(OC)c1OC,-0.76,0.82,0,0.59,12.7,2.21,-5.5,1.1,0.16,2.97
C#Cc1cccc(Nc2ncnc3ccc(OCCCCNCCS(C)(=O)=O)cc23)c1,-0.99,-0.09,0.04,4.02,9.21,5.89,12.2,6.73,9.06,7.86
NS(=O)(=O)c1ccc(N/N=C2\C(=O)Nc3ccc(C(=O)NCCCn4ccnc4)cc32)cc1,-2.65,0.75,-2.51,6.89,21,2.62,0.02,12.3,14.7,10.8
